The list is not random: actives were taken first. Their share in the collection is about 19%.
Chronic BCR inh = qHTS Assay to Find Inhibitors of Chronic Active B-Cell Receptor Signaling. 0.05% of 340,000 active. ABC-DLBCL IkBa-CBG/CBR reporter, luminescence ratio, 4 h. AID 493014, 2011. Potency, µM (titrated, usually from 46.1 µM), for inactives: top-dose activity change, negative = inhibition, most hits filed as inhibitors; active means well fitted inhibition curve with a large enough effect in the signal ratio, with a control signal flat, not every such curve was filed as active; inconclusive means small, poorly fitted or top-dose-only effect, or effect the other way, or a change in a side signal; the % refers to the signal ratio;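 further: potency means the concentration at half of the fitted maximal effect; plate controls were basal doxycycline-induced cells for no effect and cells given 10 µM MG132 for full effect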
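TMD8 human ABC-DLBCL cells with doxycycline-inducible IκBα–green luciferase fusion and unfused red luciferase, in 0.5% FBS medium; compounds up to 46 uM, 4 h at 37C. Green/red luminescence ratio, filter-overlap corrected, fitted to concentration-response curves.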
SW480 rerep = A quantitative high throughput screen for small molecules that induce DNA re-replication in SW480 colon adenocarcinoma cells | SW480 DNA re-replication, Hoechst DNA content imaging, 48 h | AID 624297, 2012 | 1.8% of 340,000 active | Potency, µM (series often up to 46.1 µM), for inactives: at the highest dose re-replication activation, usual class: activators; further: potency means the concentration at half of the fitted maximal effect; % of control where 0% means no effect; nearly all actives have a fitted effect of over 55% in size
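Image-based DNA-content assay: after two days of treatment, nuclei were labelled with the DNA dye Hoechst and imaged, and hits were compounds raising the count of nuclei showing high fluorescence intensity.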
MCF10A rereplic = A quantitative high throughput screen for small molecules that induce DNA re-replication in MCF 10a normal breast cells; MCF 10A DNA re-replication, Hoechst nuclear intensity, 48 h; Potency, µM (titrated, usually from 46.1 µM), inactives show at the top dose activity, positive = re-replication, hits mostly activators; 2.9% of 350,000 active; AID 624296, 2012; further: potency means the concentration at half of the fitted maximal effect; % of control where 0% means no effect; nearly all actives have a fitted effect of over 50% in size
DT40 TDP1 CPT = qHTS for Inhibitors of human tyrosyl-DNA phosphodiesterase 1 (TDP1): qHTS in cells in presence of CPT; chicken DT40 Tdp1-/-;hTDP1 cells + 20 nM CPT, ATP luminescence, 48 h; Potency, µM (top dose mostly 46.2 µM), without a hit: top-dose activity change, negative = growth inhibition, most hits filed as inhibitors; 12% of 420,000 active; further: potency means the concentration at half of the fitted maximal effect; on the % scale 0 is the no-effect control and ±100 the full control effect; nearly all actives have a fitted effect of over 55% in size
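Chicken DT40 Tdp1-/- cells stably complemented with human TDP1 were seeded at 400 cells/well in medium containing 20 nM camptothecin, exposed to pin-transferred compounds, and grown at 37 °C for at least 48 hr. Viability was read as ATP luminescence.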
IL1B secr inh = qHTS for Inhibitors of Inflammasome Signaling: IL-1-beta AlphaLISA Primary Screen | activity change, % at 57.5 µM | THP-1 LPS/ATP IL-1B secretion, AlphaLISA, 16 h; hits give low values | 4.7% of 360,000 active; in the data active means activity change below about -50%; inconclusive means mostly about -30% to -49%; further: on the % scale 0 is the no-effect control and ±100 the full control effect
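Secreted IL-1B measured by AlphaLISA bead assay after 16 h compound exposure of THP-1 cells; compounds (final up to 57.5 uM) added 1 h before LPS (250 ng/mL) and ATP (1.25 mM) stimulation; lower signal means less secretion.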
DT40 TDP1 no CPT = qHTS for Inhibitors of human tyrosyl-DNA phosphodiesterase 1 (TDP1): qHTS in cells in absence of CPT; DT40 Tdp1-/- hTDP1 cells, no CPT, ATP luminescence, 48 h; Potency, µM (titrated, usually from 46.2 µM), without a hit: at the top dose activity change, negative = growth inhibition, usual class: inhibitors; 15% of 420,000 active; AID 686978, 2013; further: potency means the concentration at half of the fitted maximal effect; on the % scale 0 is the no-effect control and ±100 the full control effect; nearly all actives have a fitted effect of over 55% in size
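Chicken DT40 Tdp1-/- cells complemented with human TDP1, screened without camptothecin (DMSO vehicle only), 400 cells/well. Compounds pin-transferred, cells incubated at 37 °C for at least 48 hr. Growth read as ATP-dependent luminescence (CellTiter-Glo, 30 min at RT).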
Numbers without * were called inactive; u = inconclusive; x = no result given; ! = not active in a repeat; [ ] = remark or other dose. Unless noted, the call rests on the fitted dose curve; in most records, active means well fitted curve in the direction sought with a large enough effect; inconclusive means small, poorly fitted or top-dose-only effect, or another doubt; inactive means no such curve, though single readings can be large; an effect the other way counts as inactive or inconclusive.

SMILES | Chronic BCR inh | SW480 rerep | MCF10A rereplic | DT40 TDP1 CPT | IL1B secr inh | DT40 TDP1 no CPT
Cc1ccc(C2=C(O)C(=O)C(c3ccc(C)cc3)=C(O)C2=O)cc1 | x | 17% | u | u | 25 | 12µM*
COc1cc(-c2ccno2)ccc1S(=O)(=O)N1CCN(c2ccc(C(C)=O)cc2)CC1 | 7% | x | x | u | x | 15µM*
Cc1ccc(CN(Cc2ccco2)C(=O)COc2cc(C)c(Cl)c(C)c2)cc1 | x | x | x | 21µM* | x | 13µM*
O=C(CSc1nnc(-c2ccccn2)o1)Nc1ccccc1 | u | -5% | 0% | 0% | 0 | -1%
C/C(=C\C(=O)c1ccc(Br)cc1)Nc1ccc(Cl)cc1 | u | 2% | 9% | 14% | 0 | -1%
CC(C)Cn1cnc2c(N)nc3ccccc3c21 | 0% | 0.58µM*! | u | u | 11 | u
O=C(Nc1ccc(F)cc1)OCCN1CCN(Cc2ccccc2)CCC1=O | 4% | -34% | 0% | u | 65 | u
CC(Sc1nc2c(c(=O)[nH]1)CCCC2)C(=O)Nc1ccc(Br)cn1 (configuration not stated) | 5% | 1% | 5% | 23µM* | 22 | 16µM*
COc1ccc(Cl)cc1Nc1cc(C)nc2ccccc12 | x | -1% | u | u | u | 15µM*
COc1ccc(/C=c2\s/c(=C/C(=O)c3ccc(C)cc3)[nH]c2=O)cc1OC | u | 23% | 13µM* | u | 9 | 18µM*
CN(C)c1ccc(/C=c2/sc3n(c2=O)NC2(c4ccccc4)N(C)C(=O)N(C)C2(c2ccccc2)N=3)cc1 (configuration not stated) | -6% | -432% | u | x | x | x
O=C(c1ccc(COc2ccc(Cl)cc2Cl)o1)N1CCCC1 | u | -3% | 9% | -30% | -28 | 18µM*
O=C(O)c1ccc(CN2C(=O)c3ccc(C(=O)O)cc3C2=O)cc1 | 2% | -9% | -8% | 1% | 9 | 18%
Cc1nc(-c2ccc(S(=O)(=O)NCc3cccnc3)s2)cs1 | -2% | -6% | 6% | 12µM* | 0 | 21µM*
O=C(Cn1nc(C(=O)O)c2ccccc2c1=O)Nc1ccc(Cl)c(S(=O)(=O)N2CCOCC2)c1 | u | 6% | -1% | -25% | -2 | -18%
Cc1ccc(S(=O)(=O)N2CCOCC2)cc1NC(=O)CNCc1ccc(Cl)cc1Cl | -4% | 1% | 10% | u | -4 | 16µM*
Cc1cccc(-n2cc(CN3CCN(Cc4nccn4C)CC3)c(-c3cccc(F)c3)n2)c1 | u | 1% | -9% | u | u | u
CCCNC(=O)CCn1c(-c2ccc(C)cc2)cc(C(=O)OCC)c1C | -29% | 1% | -2% | u | -16 | u
COc1ccc(CCNC(=O)C2CCC(C(C)(C)C)CC2)cc1OC (configuration not stated) | 1% | -2% | 3% | u | -28 | u
COc1ccc(OC)c(Nc2cc(-c3ccccc3)nc(N)n2)c1 | u | 2.6µM* | 0.65µM* | 0.65µM* | -25 | 0.73µM*
Cc1cc(NC(=O)CCc2nc3cccnc3n2Cc2cccs2)ccc1Br | x | x | x | 16µM* | x | 21µM*
O=C(COc1ccc2ccc(=O)oc2c1)NCCCn1ccnc1 | 0% | 0% | -1% | 8% | 13 | 10%
COc1ccc(OC)c(CN2CCCC(c3nc(C)ncc3-c3ccc(F)cc3)C2)c1 (configuration not stated) | x | x | x | 21µM* | x | u
COc1ccc(CC(=O)OCC(=O)N2N=C(c3ccccc3)CC2c2ccc(OC)cc2)cc1 (configuration not stated) | 0% | 24% | u | u | -2 | u
CCOc1ccccc1NC(=O)c1nc(S(=O)(=O)Cc2ccccc2F)ncc1Cl | x | x | x | 0.56µM* | x | u
SMILES | Chronic BCR inh | SW480 rerep | MCF10A rereplic | DT40 TDP1 CPT | IL1B secr inh | DT40 TDP1 no CPT
O=C(CN(C(=O)CCC(=O)Nc1ccccn1)C1CCCC1)NCc1ccc(F)cc1 | -6% | -7% | -13% | 2% | 32 | 0%
CC1CCN(c2nc3ccccc3nc2C(F)(F)F)CC1 | x | x | x | -17% | x | -9%
Cc1cc(C)c(OCCNCc2ccccc2)c(C)c1 | -2% | 0% | -7% | u | -54* | u
CCOC(=O)C(CC)n1nc(C)n2c(cc3sccc32)c1=O (configuration not stated) | -8% | -2% | -3% | 12µM* | 18 | 12µM*
CSCCC(C(=O)NC1CCCC1)n1c(-c2ccccn2)nc2ccccc21 (configuration not stated) | x | x | x | u | -12 | u
C=CCN=C1N[C@@H](c2ccccc2)C(C(=O)OC)=C(C)N1CC | -8% | -9%[9.22 µM] | -37% | u | 12 | -29%
CCOc1ccc(/C=N/NC(=S)NC2CC3CC2C2C=CCC32)cc1 (configuration not stated) | u | 10% | 6.5µM* | 16µM* | 7 | 16µM*
COc1cc(OC)c2c(-c3cccc(-c4ccc(C(C)=O)cc4)c3)cc(=O)oc2c1 | u | 4.1µM* | 0.65µM* | 1.2µM* | 55 | 0.92µM*
O=C1NC2(CCCCO2)CO1 (configuration not stated) | u | 0% | -18% | -22% | 0 | 3%
CC1C(=O)N2CCCc3cc(NC(=O)C(=O)NCCCc4ccccc4)cc1c32 (configuration not stated) | -13% | -3% | 20% | u | 7 | u
COc1ccccc1C(=O)Nc1ccc(Cc2ccncc2)cc1 | -3% | 4% | -37% | u | 2 | 21µM*
C[C@@H](NC(=O)[C@@H]1CCCN1C(=O)[C@@H]1CCCN1C(=O)c1cccs1)c1ccccc1 | x | x | x | 2% | 0 | -12%
CCN(CC)c1ccc(Nc2nc(N3CCOCC3)c3ccccc3n2)cc1 | u | u | u | 4.6µM* | -111* | 3.3µM*
Cc1c[n+](CC(=O)c2ccccc2)cs1 | 3% | u | u | -10% | -1 | -17%
Cc1ccc(S(=O)(=O)n2ccc3c2CCCC3=O)cc1 | u | 0% | 17% | u | -30 | 21µM*
COc1ccccc1C(=O)NCCn1cc(SCC(=O)Nc2nnc(C)s2)c2ccccc21 | u | 9% | 16% | u | -6 | -28%

Screening data deposited in PubChem by National Center for Advancing Translational Sciences (NCATS).
